Data as given in the supplement of paper PMC13380429.

System: Vero E6 infected with SARS-CoV-2
Assay: inhibition of SARS-CoV-2 cytopathic effect; higher = more antiviral protection, active = above 15
Conditions: 48 h

Measured: inhibition of SARS-CoV-2 cytopathic effect

C=CC(=O)Nc1cccc(Nc2nc(Nc3ccc(N4CCN(C(C)=O)CC4)cc3OC)ncc2C(F)(F)F)c1 [rociletinib]
inactive: 1 nM -0.09% | 8.33 nM -1.67% | 100 nM -0.14% | 833.33 nM -2.42% | 10000 nM -11.9%

OCCCCO [1,4-butanediol]
inactive: 1 nM -4.4% | 8.33 nM -1.22% | 100 nM -1.14% | 833.33 nM 0.26% | 10000 nM -1.17%

O=c1[nH]c2ccc(Cl)cc2c(N[C@@H]2CN3CCC2CC3)c1-c1nc2ccccc2[nH]1
inactive: 1 nM 0.01% | 8.33 nM 0.79% | 100 nM -0.9% | 833.33 nM -5.44% | 10000 nM -15.4%

CCN1CCN(C(=O)Cc2ccc(Nc3ncc(F)c(Nc4ccc(C(=O)Nc5ccccc5Cl)cc4)n3)cc2)CC1 [aurora-a-inhibitor-i]
inactive: 1 nM -0.07% | 8.33 nM -0.73% | 100 nM -0.58% | 833.33 nM 0.9% | 10000 nM 4.49%

CN[C@@H]1[C@@H](O)[C@@H](O[C@@H]2[C@@H](O)[C@H](O[C@H]3O[C@H](CN)[C@@H](O)[C@H](O)[C@H]3O)[C@@H](N)C[C@H]2NC(=O)[C@@H](O)CN)OC[C@]1(C)O [isepamicin]
inactive: 1 nM -2.06% | 8.33 nM 1% | 100 nM 3.72% | 833.33 nM -1.29% | 10000 nM -1.06%

CCOc1cc(C(=O)Nc2ccc(Cl)c(-c3nc4ccccc4[nH]3)c2)cc(OCC)c1OCC
inactive: 1 nM 2.95% | 8.33 nM 2.03% | 100 nM 0.45% | 833.33 nM -3.49% | 10000 nM 4.29%

Clc1ccc([C@]23CNC[C@H]2C3)cc1Cl [amitifadine]
inactive: 1 nM 0.8% | 8.33 nM 2.82% | 100 nM 0.87% | 833.33 nM 1.86% | 10000 nM 3.82%

CN(CCOc1ccc(CC2SC(=O)NC2=O)cc1)c1ccccn1 (stereo not given) [rosiglitazone]
inactive: 1 nM -1.76% | 8.33 nM -2.53% | 100 nM -4.45% | 833.33 nM -0.37% | 10000 nM 1.48%

C[C@@H](O[C@H]1OCCN(Cc2n[nH]c(=O)[nH]2)[C@H]1c1ccc(F)cc1)c1cc(C(F)(F)F)cc(C(F)(F)F)c1 [aprepitant]
inactive: 1 nM -2.6% | 8.33 nM -2.93% | 100 nM -3.21% | 833.33 nM -4.32% | 10000 nM -6.5%

CC(C)[C@@H](C)/C=C/[C@@H](C)[C@H]1CC[C@H]2/C(=C/C=C3\C[C@@H](O)CC[C@@H]3C)CCC[C@]12C [dihydrotachysterol]
inactive: 1 nM -0.76% | 8.33 nM 0.52% | 100 nM -1.39% | 833.33 nM -0.26% | 10000 nM -0.14%

C=C(C)[C@@H]1CC=C(CO)CC1 [perillyl-alcohol]
inactive: 1 nM 2.64% | 8.33 nM -3.02% | 100 nM 2.99% | 833.33 nM 2.39% | 10000 nM -1.2%

C1=Cc2cccc(OCC3CNCCO3)c2C1 (stereo not given) [indeloxazine]
inactive: 1 nM 1.29% | 8.33 nM 2.5% | 100 nM 1.2% | 833.33 nM 0.43% | 10000 nM -0.62%

CC(C)(NS(=O)(=O)c1ccc(Oc2ccc(F)cc2)cc1)C(=O)NO
inactive: 1 nM 3.55% | 8.33 nM 0.75% | 100 nM 2.56% | 833.33 nM 0.48% | 10000 nM -0.6%

CC(C)[C@H](CO)Nc1nc(Nc2cccc(Cl)c2)c2ncn(C(C)C)c2n1 [purvalanol-A]
inactive: 1 nM -1.59% | 8.33 nM -0.55% | 100 nM -0.26% | 833.33 nM 2.68% | 10000 nM -2.25%

Cc1cc(C(=O)Nc2cc(Oc3ccc4nc(NC(=O)C5CC5)cn4n3)ccc2C)n(C)n1
inactive: 1 nM -0.96% | 8.33 nM -3.26% | 100 nM -4.84% | 833.33 nM -7.63% | 10000 nM -4.87%

O=C1CCC[C@@H]2[C@H]3C[C@@H](CN12)[C@@H]1CCCCN1C3 [lupanine]
inactive: 1 nM 2.64% | 8.33 nM 9.38% | 100 nM 5.68% | 833.33 nM 1.8% | 10000 nM -0.17%

N#CC(Cc1ccc(O)cc1)c1ccc(O)cc1 (stereo not given) [diarylpropionitrile]
inactive: 1 nM -1.07% | 8.33 nM 1.57% | 100 nM -1.11% | 833.33 nM -3.56% | 10000 nM -1.54%
